Laboratory results from publication PMC5540273 (PLoS ONE, 2017).

Experiments:
Settings in all cases: concentration: 1 μM, replicates: in singlicate; n = 1
CHEK2 = system: CHEK2
CIT = system: CIT
CLK1 = system: CLK1
CLK2 = system: CLK2
CLK3 = system: CLK3
CLK4 = system: CLK4
CSF1R-autoinhibited = system: CSF1R-autoinhibited
CSF1R = system: CSF1R
CSK = system: CSK
CSNK1A1L = system: CSNK1A1L
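Also: KINOMEscan kinase panel screen.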

Row | Structure (SMILES) | %Inh (CHEK2) [%] | %Inh (CIT) [%] | %Inh (CLK1) [%] | %Inh (CLK2) [%] | %Inh (CLK3) [%] | %Inh (CLK4) [%] | %Inh (CSF1R-autoinhibited) [%] | %Inh (CSF1R) [%] | %Inh (CSK) [%] | %Inh (CSNK1A1L) [%]
1 | Cc1cccc(-c2nc(Nc3cccc(C(N)=O)c3)c3ccccc3n2)n1 [GW876019] | 0 | 45 | 18 | 6 | 14 | 0 | 0 | 0 | 0 | 3
2 | O=c1cc(N2CCOCC2)nc2n(Cc3cccc(Cl)c3Cl)ccn12 [GSK2286295] | 0 | 5 | 64 | 14 | 13 | 51 | 0 | 25 | 0 | 6
3 | NC(=O)c1nnc2ccccc2c1N | 16 | 7 | 51 | 17 | 1 | 1 | 0 | 14 | 0 | 38
4 | Cl.c1ccc(-c2n[nH]cc2-c2ccnc(-c3ccc(CN4CCOCC4)cc3)c2)nc1 [GW776245] | 0 | 10 | 0 | 10 | 0 | 0 | 0 | 0 | 10 | 1
5 | COc1ccc(Nc2nccc(NCCNC(=O)Nc3ccccc3F)n2)cc1 [GSK1379901] | 0 | 0 | 32 | 0 | 100 | 29 | 0 | 11 | 3 | 0
6 | CC(=O)Nc1nc2cnc(Nc3cc(NC(=O)c4cccc(CCC#N)c4)ccc3C)nc2s1 | 0 | 34 | 0 | 3 | 0 | 12 | 0 | 90.9 | 0 | 0
7 | Fc1cc(Cl)ccc1Nc1ccnc2cc(-c3ccc(CN4CCCCC4)o3)ccc12 [GW560116] | 35 | 63 | 11 | 0 | 0 | 27 | 0 | 20 | 0 | 1
8 | CCCc1ccc(S(=O)(=O)NC2CCN(c3ccnc(Nc4ccc(F)cc4)n3)C2)cc1 (stereo not drawn) [GSK1379715] | 0 | 0 | 12 | 0 | 10 | 0 | 0 | 0 | 0 | 0
9 | Cc1cc(NCC(c2ccccc2)c2ccccc2)nc(NCc2ccc(C(F)(F)F)cc2)n1 [GW497681] | 18 | 30 | 15 | 0 | 37 | 15 | 30 | 6 | 0 | 2
10 | COC(=O)c1c(-c2ccccc2)c2cc(OC)ccc2c(=O)n1Cc1ccccc1 | 15 | 6 | 0 | 4 | 0 | 5 | 20 | 51 | 0 | 4
11 | Cc1ccc(NC(=O)Nc2cccc(Cl)c2)cc1-c1ccc(C(=O)Nc2ccncc2)cc1 [GSK1398468] | 0 | 86 | 30 | 0 | 12 | 5 | 12 | 78 | 0 | 15
12 | Cn1cncc1-c1ccc2ncnc(Nc3ccc(OCc4ccccc4)cc3)c2c1 [GW320571] | 0 | 6 | 23 | 57 | 100 | 32 | 0 | 0 | 0 | 22
13 | Cc1ccc(NC(=O)Nc2cc(C(C)(C)C)nn2-c2ccccc2)cc1 [GSK1014915] | 0 | 29 | 33 | 0 | 14 | 15 | 0 | 30 | 0 | 9
14 | Cl.O=C(Nc1cccc(-c2nn3ncccc3c2-c2ccnc(Nc3cccnc3)n2)c1)c1c(F)cccc1F [GSK312879] | 0 | 30 | 19 | 3 | 0 | 12 | 0 | 17 | 18 | 4
15 | CC1=C(C(=O)Nc2cc3cn[nH]c3cc2F)C(c2ccc(C(F)(F)F)cc2)CC(=O)N1 (stereo not drawn) [GSK429286] | 0 | 5 | 14 | 0 | 37 | 0 | 0 | 7 | 0 | 7
16 | CC(C)(C)c1ccc(C(=O)Nc2cn3cc(Cl)ccc3n2)cc1 | 2 | 27 | 75 | 29 | 2 | 75 | 14 | 1 | 0 | 0
17 | Cc1ccccc1-n1cnc2c(N)ncnc21 [SKF-97510] | 0 | 0 | 2 | 26 | 0 | 0 | 0 | 6 | 7 | 0
18 | CS(=O)(=O)c1ccc(-c2c(-c3ncn[nH]3)sc(N3CCOCC3)c2C#N)cc1 | 5 | 4 | 5 | 8 | 0 | 0 | 0 | 27 | 16 | 0
